{"source": "PubChem BioAssay (NCI)", "note": "Several values for one entry are separate records, joined by “and”; a condition that tells them apart may be missing. Equal entries are not always repeated. About 83,000 compounds went through this panel and 20% of them were active in at least one assay; those are over-represented in the sample as a whole.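 Cells were grown in 96-well plates and exposed to the test compound at a single concentration for 48 hours; results are reported as percent growth, with values below 10 considered active.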 Values without a mark were called inactive. Activity calls are given as the source filed them. Where a SMILES comes first, the peptide text is derived from it. [ ]: non-standard residue; d: D form. ξ: configuration not given here. ξV = CC(C)C(N)C(=O)O"}
{"system": "HCT-15 colon", "experiment": "NCI-60 one-dose screen, 48 h (100 = growth as untreated, 0 = no growth, -100 = all killed)", "conditions": "0.0025 µM", "procedure": "(§1) Growth inhibition of the HCT-15 human tumor cell line is measured as a screen for anti-cancer activity. Cells are grown in 96 well plates and exposed to the test compound for 48 hours. Compounds are tested at a single concentration, which is 10^-5 M for most compounds. The reported endpoint is percent growth (GI% or GIPRCNT), where numbers from 0 - 100% represent growth inhibition, and numbers from -100% - 0 represent cell death. For example, a value of 40 represents 60% growth inhibition. A value of 0 means no net growth occurred over the course of the experiment. A value of -40 indicates 40% of cells at the beginning of the experiment died by the end of the experiment. A value of -100 means all cells are dead at the end of the experiment.\n(§2) NCI-60 Human Tumor Cell Lines Screen was performed using the standard one-dose NCI protocol, which is described in more detail at https://dtp.cancer.gov/discovery_development/nci-60/default.htm.\n(§3) Compounds with GIPRCNT values below 10 were considered active. Activity score was based on GIPRCNT using the following formula: […]\n(§4) Score is 0 for GIPRCNT values of 100 or above, 50 for GIPRCNT values of 0, and 100 for GIPRCNT values of -100.", "units": {"growth": "%"}}
{"smiles": "COc1cccc2c1C(=O)c1c(O)c3c(c(O)c1C2=O)C[C@@](O)(C(=O)CO)C[C@@H]3OC1CC(N)C(O)C(C)O1", "note": "(stereo not given in full)", "growth": 99.2}
{"system": "HCT-15 colon", "experiment": "NCI-60 one-dose screen, 48 h (100 = growth as untreated, 0 = no growth, -100 = all killed)", "conditions": "1 µM", "procedure": "as §1, §2, §3, §4", "units": {"growth": "%"}}
{"smiles": "COc1cccc2c1C(=O)c1c(O)c3c(c(O)c1C2=O)C[C@@](O)(C(=O)CO)C[C@@H]3OC1CC(N)C(O)C(C)O1", "note": "(stereo not given in full)", "growth": 81.9}
{"system": "HCT-15 colon", "experiment": "NCI-60 one-dose screen, 48 h (100 = growth as untreated, 0 = no growth, -100 = all killed)", "conditions": "2.5 µM", "procedure": "as §1, §2, §3, §4", "units": {"growth": "%"}}
{"smiles": "COc1cccc2c1C(=O)c1c(O)c3c(c(O)c1C2=O)C[C@@](O)(C(=O)CO)C[C@@H]3OC1CC(N)C(O)C(C)O1", "note": "(stereo not given in full)", "growth": 70.2}
{"system": "HCT-15 colon", "experiment": "NCI-60 one-dose screen, 48 h (100 = growth as untreated, 0 = no growth, -100 = all killed)", "conditions": "10 µM", "procedure": "as §1, §2, §3, §4"}
{"smiles": "COc1cccc2c1C(=O)c1c(O)c3c(c(O)c1C2=O)C[C@@](O)(C(C)=O)C[C@@H]3OC1CC(N)C(O)C(C)O1", "note": "(stereo not given in full)", "growth": "3.22% (active)"}
{"smiles": "CC[N+](CC)=c1ccc2nc3c(cc(N)c4ccccc43)oc-2c1", "growth": "-54.6% (active)"}
{"smiles": "CN(C)C(=S)SC(=S)N(C)C", "growth": "87.5% and 95.5%"}
{"smiles": "CCCCCCCCCCCCSC(=NC)NC", "growth": "-25.5% (active) and -28.8% (active)"}
{"smiles": "CCCCCCCCCCCCCCCCCCOCC(COP(=O)([O-])OCC[N+](C)(C)C)OC", "note": "(stereo not given)", "growth": "61%"}
{"smiles": "O=C(/C=C/c1cccnc1)c1ccccc1", "growth": "63.2%"}
{"smiles": "O=C(/C=C/c1ccccn1)c1ccccc1", "growth": "-8.15% (active)"}
{"smiles": "COc1cccc2c1C(=O)c1c(O)c3c(c(O)c1C2=O)C[C@@](O)(C(=O)CO)C[C@@H]3OC1CC(N)C(O)C(C)O1", "note": "(stereo not given in full)", "growth": "15.2%"}
{"smiles": "O=C(C(=Cc1ccccc1)C(=O)c1ccccc1)c1ccccc1", "growth": "28.1% and 88.8%"}
{"smiles": "Nc1ccc2cc3ccc(N)cc3nc2c1", "growth": "105% and 15.3%"}
{"smiles": "Cc1cc(O)c(C(C)C)cc1Cl", "growth": "106%"}
{"smiles": "O=C1C=CC(=CC=C2C=CN(CCCCCCCCCCCO)C=C2)C=C1", "growth": "89.8%"}
{"smiles": "COC1OCC(O)C(O)C1O", "note": "(stereo not given)", "growth": "98.5%"}
{"smiles": "CCCCCCCCCCCC[N+](C)(C)Cc1ccccc1", "growth": "90.8%"}
{"smiles": "O=[N+]([O-])C1=C(c2ccccc2)SC=C(c2ccccc2)S1", "growth": "58.7%"}
{"smiles": "COC(=O)C1=COC(C)C2C[n+]3ccc4c([nH]c5ccccc54)c3CC12", "note": "(stereo not given)", "growth": "104% and 101%"}
{"smiles": "Clc1cc(Cl)c(Cl)nn1", "growth": "107%"}
{"smiles": "O=C1C=C(O)c2ccccc2C1=O.[Ag]", "growth": "88.2%"}
{"smiles": "CCCCCCCCCCSC(=N)N", "growth": "-4.11% (active)"}
{"smiles": "CC(=O)Nc1cc(C)ccc1C", "growth": "101%"}
{"smiles": "O=C1NC(=O)c2cc([N+](=O)[O-])ccc21", "growth": "107%"}
{"smiles": "CO[C@H](C(=O)[C@@H](O)[C@@H](C)O)[C@@H]1Cc2cc3cc(OC4CC(OC5CC(O)C(O)C(C)O5)C(O)C(C)O4)c(C)c(O)c3c(O)c2C(=O)[C@H]1OC1CC(OC2CC(OC3CC(C)(O)C(O)C(C)O3)C(O)C(C)O2)C(O)C(C)O1", "note": "(stereo not given in full)", "growth": "6.74% (active)"}
{"smiles": "CCN1/C(=C/C=C/C=C/c2sc3ccccc3[n+]2CC)Sc2ccccc21", "growth": "-20.9% (active)"}
{"smiles": "N=S(c1ccccc1[N+](=O)[O-])c1ccccc1[N+](=O)[O-]", "growth": "-49.6% (active)"}
{"smiles": "CSC1SCC2C(=O)N(C)C(C(C)C)C(=O)OCC(NC(=O)c3cnc4ccccc4n3)C(=O)NC(C)C(=O)N(C)C1C(=O)N(C)C(C(C)C)C(=O)OCC(NC(=O)c1cnc3ccccc3n1)C(=O)NC(C)C(=O)N2C", "note": "(stereo not given)", "growth": "4.08% (active)"}
{"smiles": "Oc1ccc(N=Nc2ccccn2)c(O)c1", "growth": "30.5%"}
{"smiles": "CC(C)(C)CC(C)(C)c1ccc(OCCO)cc1", "growth": "99.8%"}
{"smiles": "CC(C)C(NC(=O)CN)C(=O)O", "note": "(stereo not given) (H-Gly-[ξV]-OH)", "growth": "109% and 106%"}
{"smiles": "O=c1ccn(C2CC(O)C(COC(c3ccccc3)(c3ccccc3)c3ccccc3)O2)c(=O)[nH]1", "note": "(stereo not given)", "growth": "88.9%"}
{"smiles": "Cc1cc(NS(=O)(=O)c2ccc(N=Nc3cc(N=Nc4ccc(S(=O)(=O)Nc5cc(C)nc(C)n5)cc4)c4c(NC(=O)C(Cl)Cl)cccc4c3OC(=O)C(Cl)Cl)cc2)nc(C)n1", "note": "(tested in a mixture with another compound)", "growth": "88.8% and 84.2%"}
{"smiles": "CCO/C=C1\\SC(=S)N(c2cccc(O)c2)C1=O", "growth": "104%"}
{"smiles": "Cc1nc(N=C(N)N)nc2ccc3ccccc3c12", "growth": "71.8%"}
{"smiles": "COc1c(O)cc2oc3cc(O)c(CC=C(C)C)c(O)c3c(=O)c2c1CC=C(C)C", "growth": "24.1%"}
{"smiles": "NNc1ccc2ccccc2c1", "growth": "91.2% and 97%"}
{"smiles": "CS(=O)(=O)OC1CC(n2ccc(=O)[nH]c2=O)OC1COC(c1ccccc1)(c1ccccc1)c1ccccc1", "note": "(stereo not given)", "growth": "93.7%"}
{"smiles": "CC1=CC(C)=Nc2ccc(Cl)cc2N1", "growth": "113%"}
{"system": "HCT-15 colon", "experiment": "NCI-60 one-dose screen, 48 h (100 = growth as untreated, 0 = no growth, -100 = all killed)", "conditions": "100 µM", "procedure": "as §1, §2, §3, §4", "units": {"growth": "%"}}
{"smiles": "O=c1ccn(C2CC(O)C(COC(c3ccccc3)(c3ccccc3)c3ccccc3)O2)c(=O)[nH]1", "note": "(stereo not given)", "growth": 33.4}
